# Data taken from PMC11006913.
# Substitutions are numbered along the chain they refer to.
# Tests used:
# Test in all cases: PBM; 200 nM protein, PBS
# Details in all cases: dsDNA, one strand shown
# NKX2-6 [1] = target: T1, NKX2-6 (Homo sapiens, UniProt A6NCS4 118-204)
# T1 sequence: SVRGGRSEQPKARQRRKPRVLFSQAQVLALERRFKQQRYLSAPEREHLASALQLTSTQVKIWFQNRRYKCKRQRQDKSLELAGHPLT
# NKX2-6 [2] = target: T2, NKX2-6 (Homo sapiens, UniProt A6NCS4 118-204, F151L)
# T2 sequence: T1 sequence with F34L
# NKX3-2 [3] = target: NKX3-2 (Homo sapiens, UniProt P78367 192-278, P234S)
# NKX3-2 [4] = target: NKX3-2 (Homo sapiens, UniProt P78367 192-278)
# PITX2 = PITX2 (Homo sapiens, UniProt Q99697 72-157)
# PAX4 [5] = target: T3, PAX4 (Homo sapiens, UniProt O43316 9-242, R200Q)
# T3 sequence: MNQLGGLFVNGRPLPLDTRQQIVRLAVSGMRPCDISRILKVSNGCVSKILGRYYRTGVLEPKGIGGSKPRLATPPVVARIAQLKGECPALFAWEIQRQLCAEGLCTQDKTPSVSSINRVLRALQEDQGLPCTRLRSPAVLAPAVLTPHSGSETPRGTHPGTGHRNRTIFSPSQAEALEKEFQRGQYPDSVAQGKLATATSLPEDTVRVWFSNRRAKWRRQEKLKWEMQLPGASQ
# PAX4 [6] = target: T4, PAX4 (Homo sapiens, UniProt O43316 9-242, F177Y)
# T4 sequence: T3 sequence with F169Y, Q192R
# PAX4 [7] = target: T5, PAX4 (Homo sapiens, UniProt O43316 9-242, R227W)
# T5 sequence: T3 sequence with Q192R, R219W
# Sequence of NKX3-2 (Homo sapiens, UniProt P78367 192-278) (P78367 192-278): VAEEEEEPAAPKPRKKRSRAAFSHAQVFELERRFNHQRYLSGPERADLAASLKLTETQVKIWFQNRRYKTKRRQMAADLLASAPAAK
# Sequence of NKX3-2 (Homo sapiens, UniProt P78367 192-278, P234S) (P78367 192-278 P234S): as the sequence (P78367 192-278) above, with P43S counted along it
sequence,measurement,setting,value
CAGGCACA,binding signal,NKX2-6 [1],"9.47 upbm affinity estimate (log intensity, higher = more binding, comparable within an allelic series)"
same,binding signal,NKX2-6 [2],"9.38 upbm affinity estimate (log intensity, higher = more binding, comparable within an allelic series)"
CGGGACGC,binding signal,NKX2-6 [1],"9.53 upbm affinity estimate (log intensity, higher = more binding, comparable within an allelic series)"
same,binding signal,NKX2-6 [2],"9.25 upbm affinity estimate (log intensity, higher = more binding, comparable within an allelic series)"
TCAACTCA,binding signal,NKX2-6 [1],"11.4 upbm affinity estimate (log intensity, higher = more binding, comparable within an allelic series)"
same,binding signal,NKX2-6 [2],"9.78 upbm affinity estimate (log intensity, higher = more binding, comparable within an allelic series)"
CATGTGGG,binding signal,NKX2-6 [1],"9.41 upbm affinity estimate (log intensity, higher = more binding, comparable within an allelic series)"
same,binding signal,NKX2-6 [2],"9.56 upbm affinity estimate (log intensity, higher = more binding, comparable within an allelic series)"
CACCGTAG,binding signal,NKX2-6 [1],"9.56 upbm affinity estimate (log intensity, higher = more binding, comparable within an allelic series)"
same,binding signal,NKX2-6 [2],"9.37 upbm affinity estimate (log intensity, higher = more binding, comparable within an allelic series)"
AGTTGCTG,binding signal,NKX2-6 [1],"9.45 upbm affinity estimate (log intensity, higher = more binding, comparable within an allelic series)"
same,binding signal,NKX2-6 [2],"9.39 upbm affinity estimate (log intensity, higher = more binding, comparable within an allelic series)"
same,binding signal,NKX3-2 [3],"10.7 upbm affinity estimate (log intensity, higher = more binding, comparable within an allelic series)"
same,binding signal,NKX3-2 [4],"10.6 upbm affinity estimate (log intensity, higher = more binding, comparable within an allelic series)"
AGCGGAGC,binding signal,NKX2-6 [1],"9.34 upbm affinity estimate (log intensity, higher = more binding, comparable within an allelic series)"
same,binding signal,NKX2-6 [2],"9.31 upbm affinity estimate (log intensity, higher = more binding, comparable within an allelic series)"
AGCCCTCA,binding signal,NKX2-6 [1],"11.1 upbm affinity estimate (log intensity, higher = more binding, comparable within an allelic series)"
same,binding signal,NKX2-6 [2],"9.52 upbm affinity estimate (log intensity, higher = more binding, comparable within an allelic series)"
same,binding signal,NKX3-2 [3],"11.5 upbm affinity estimate (log intensity, higher = more binding, comparable within an allelic series)"
same,binding signal,NKX3-2 [4],"11.6 upbm affinity estimate (log intensity, higher = more binding, comparable within an allelic series)"
TGGTACCA,binding signal,NKX2-6 [1],"9.64 upbm affinity estimate (log intensity, higher = more binding, comparable within an allelic series)"
same,binding signal,NKX2-6 [2],"9.28 upbm affinity estimate (log intensity, higher = more binding, comparable within an allelic series)"
CCCAGCAG,binding signal,NKX2-6 [1],"9.19 upbm affinity estimate (log intensity, higher = more binding, comparable within an allelic series)"
same,binding signal,NKX2-6 [2],"9.49 upbm affinity estimate (log intensity, higher = more binding, comparable within an allelic series)"
CGACGTCA,binding signal,PITX2,"8.05 upbm affinity estimate (log intensity, higher = more binding, comparable within an allelic series)"
ACCGGGGG,binding signal,NKX2-6 [1],"9.31 upbm affinity estimate (log intensity, higher = more binding, comparable within an allelic series)"
same,binding signal,NKX2-6 [2],"9.04 upbm affinity estimate (log intensity, higher = more binding, comparable within an allelic series)"
AAGTCATT,binding signal,NKX2-6 [1],"11.3 upbm affinity estimate (log intensity, higher = more binding, comparable within an allelic series)"
same,binding signal,NKX2-6 [2],"9.8 upbm affinity estimate (log intensity, higher = more binding, comparable within an allelic series)"
GGAAAGTA,binding signal,NKX2-6 [1],"11.2 upbm affinity estimate (log intensity, higher = more binding, comparable within an allelic series)"
same,binding signal,NKX2-6 [2],"9.87 upbm affinity estimate (log intensity, higher = more binding, comparable within an allelic series)"
CTGAGATA,binding signal,PITX2,"9.22 upbm affinity estimate (log intensity, higher = more binding, comparable within an allelic series)"
CCCGCGTC,binding signal,NKX2-6 [1],"9.23 upbm affinity estimate (log intensity, higher = more binding, comparable within an allelic series)"
same,binding signal,NKX2-6 [2],"9.39 upbm affinity estimate (log intensity, higher = more binding, comparable within an allelic series)"
CGCGGTCA,binding signal,NKX2-6 [1],"9.54 upbm affinity estimate (log intensity, higher = more binding, comparable within an allelic series)"
same,binding signal,NKX2-6 [2],"9.33 upbm affinity estimate (log intensity, higher = more binding, comparable within an allelic series)"
GCGACAGC,binding signal,NKX2-6 [1],"9.46 upbm affinity estimate (log intensity, higher = more binding, comparable within an allelic series)"
same,binding signal,NKX2-6 [2],"9.41 upbm affinity estimate (log intensity, higher = more binding, comparable within an allelic series)"
CACACGGA,binding signal,NKX2-6 [1],"9.29 upbm affinity estimate (log intensity, higher = more binding, comparable within an allelic series)"
same,binding signal,NKX2-6 [2],"9.43 upbm affinity estimate (log intensity, higher = more binding, comparable within an allelic series)"
CCCGTTCG,binding signal,NKX2-6 [1],"9.17 upbm affinity estimate (log intensity, higher = more binding, comparable within an allelic series)"
same,binding signal,NKX2-6 [2],"9.43 upbm affinity estimate (log intensity, higher = more binding, comparable within an allelic series)"
same,binding signal,NKX3-2 [3],"10.5 upbm affinity estimate (log intensity, higher = more binding, comparable within an allelic series)"
same,binding signal,NKX3-2 [4],"10.5 upbm affinity estimate (log intensity, higher = more binding, comparable within an allelic series)"
ACCGTTTG,binding signal,NKX2-6 [1],"9.46 upbm affinity estimate (log intensity, higher = more binding, comparable within an allelic series)"
same,binding signal,NKX2-6 [2],"9.44 upbm affinity estimate (log intensity, higher = more binding, comparable within an allelic series)"
AACCGGAG,binding signal,NKX2-6 [1],"9.55 upbm affinity estimate (log intensity, higher = more binding, comparable within an allelic series)"
same,binding signal,NKX2-6 [2],"9.32 upbm affinity estimate (log intensity, higher = more binding, comparable within an allelic series)"
GCTATTGA,binding signal,NKX2-6 [1],"11.7 upbm affinity estimate (log intensity, higher = more binding, comparable within an allelic series)"
same,binding signal,NKX2-6 [2],"9.84 upbm affinity estimate (log intensity, higher = more binding, comparable within an allelic series)"
CGGCGGCC,binding signal,NKX2-6 [1],"9.64 upbm affinity estimate (log intensity, higher = more binding, comparable within an allelic series)"
same,binding signal,NKX2-6 [2],"9.33 upbm affinity estimate (log intensity, higher = more binding, comparable within an allelic series)"
GAAATTAA,binding signal,PAX4 [5],"11.9 upbm affinity estimate (log intensity, higher = more binding, comparable within an allelic series)"
same,binding signal,PAX4 [6],"10.9 upbm affinity estimate (log intensity, higher = more binding, comparable within an allelic series)"
same,binding signal,PAX4 [7],"10.9 upbm affinity estimate (log intensity, higher = more binding, comparable within an allelic series)"
AAATTAGA,binding signal,PAX4 [5],"11.9 upbm affinity estimate (log intensity, higher = more binding, comparable within an allelic series)"
same,binding signal,PAX4 [7],"10.9 upbm affinity estimate (log intensity, higher = more binding, comparable within an allelic series)"
